From the supplement of paper PMC12350171
Structures can show the parent of a compound that is named as a salt. A number with no mark means an inactive call.

Legend:
Conditions in all cases: 20 µM
[1] = test system: Salmonella enterica typhimurium; assay: growth AUC normalised to DMSO control (fraction of control); higher = less growth inhibition, active = hit call of the paper
Outline: (§1)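 Hemin and NAD were added to the medium for Haemophilus parainfluenzae. All pathogens, after two anaerobic passages, were inoculated at a starting OD578 of 0.01 into pre-reduced mGAM plates with 20 μM compound and 1% DMSO under breathable seals, and OD578 was read hourly for 24 h in three biological replicates. AUC of each growth curve was obtained with the trapezoidal rule up to the exponential-to-stationary transition and normalised to DMSO controls from the same plate.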

[2] = test system: Shigella flexneri; assay: as above
Outline: as §1

[3] = test system: Vibrio cholerae; assay: as above
Outline: as §1

[4] = test system: Yersinia pseudotuberculosis; assay: as above
Outline: as §1

[5] = test system: P. vulgatus RND KO; assay: growth AUC normalised to DMSO control (median) (fraction of control); higher = less growth inhibition, active = hit call of the paper
Outline: (§2)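 Strains were passaged twice overnight without oxygen, then grown in mGAM in 96-well plates with each approved-drug library compound at 20 μM and 1% DMSO, starting at OD578 0.01. OD578 was read hourly for 24 h inside an anaerobic incubator. Curves were truncated at entry into stationary phase, and the trapezoidal-rule area under the curve was normalised to same-plate vehicle wells. The value is the median across three biological replicates.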

[6] = test system: P. vulgatus WT; assay: as above
Outline: as §2

[7] = test system: S. enterica typhimurium WT; assay: as above
Outline: as §2

[8] = test system: S. enterica typhimurium tolC KO; assay: as above
Outline: as §2
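Wherever growth AUC normalised to DMSO control (median) is given: active when median AUC fell below 0.1.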

SMILES | growth AUC normalised to DMSO control [1] | growth AUC normalised to DMSO control [2] | growth AUC normalised to DMSO control [3] | growth AUC normalised to DMSO control [4] | growth AUC normalised to DMSO control [5] | growth AUC normalised to DMSO control [6] | growth AUC normalised to DMSO control [7] | growth AUC normalised to DMSO control [8]
C=CCOc1ccccc1OCC(O)CNC(C)C (configuration not stated) [Oxprenolol hydrochloride] | 0.993 | 1.02 | 1.03 | 1 | 0.998 | 1 | 0.997 | 0.994
O=C(Nc1ccc([N+](=O)[O-])cc1Cl)c1cc(Cl)ccc1O [Niclosamide] | 0.995 | 0.983 | 0.0756 (active) | 0.843 (active) | 0.0144 (active) | 0.0167 (active) | 0.992 | 0.00688 (active)
Cc1cc(=O)oc2cc(O)ccc12 [Hymecromone] | 1.01 | 1 | 0.998 | 0.95 | 1.03 | 1.05 | 0.999 | 1.02
COc1cc2nc(N3CCN(C(=O)c4ccco4)CC3)nc(N)c2cc1OC [Prazosin hydrochloride] | 0.993 | 0.984 | 1 | 1.01 | 1 | 1 | 0.993 | 0.97
CN1CCN(c2c(F)cc3c(=O)c(C(=O)O)cn4c3c2SCC4)CC1 [Rufloxacin] | 0.006 (active) | 0.0254 (active) | 0.0252 (active) | 0.0274 (active) | 0.63 | 0.47 | 0.0284 (active) | 0.00853 (active)
CN1CCN2c3ncccc3Cc3ccccc3C2C1 (configuration not stated) [Mirtazapine] | 0.995 | 1.01 | 1.01 | 1 | 1.03 | 1.02 | 1 | 0.997
CN(C)CCN(Cc1cccs1)c1ccccn1 [Methapyrilene hydrochloride] | 0.977 | 0.972 | 0.995 | 0.994 | 1.01 | 0.995 | 1 | 0.985
CC(C)(C)C(=O)OCOC(=O)[C@@H]1N2C(=O)[C@@H](NC(=O)[C@H](N)c3ccccc3)[C@H]2SC1(C)C [Pivampicillin] | 0.97 | 1.01 | 0.987 | 0.818 (active) | 1.01 | 1.02 | 0.993 | 1
CC(=O)CC(c1ccccc1)c1c(O)c2ccccc2oc1=O (configuration not stated) [Warfarin] | 0.999 | 0.996 | 0.945 | 0.999 | 1 | 1.03 | 0.999 | 0.988
Cc1cc2c(s1)Nc1ccccc1N=C2N1CCN(C)CC1 [Olanzapine] | 0.997 | 0.996 | 0.997 | 1.01 | 1.03 | 1.03 | 1.02 | 0.994
Nc1nc(=S)c2ncn([C@@H]3O[C@H](CO)[C@@H](O)[C@H]3O)c2[nH]1 [Thioguanosine] | 0.828 (active) | 0.0952 (active) | 0.957 | 0.826 (active) | 1.03 | 1.06 | 0.849 | 0.779
CO[C@H]1/C=C/O[C@@]2(C)Oc3c(C)c(O)c4c(O)c(c(/C=N/N5CCN(C)CC5)c(O)c4c3C2=O)NC(=O)/C(C)=C\C=C\[C@H](C)[C@H](O)[C@@H](C)[C@@H](O)[C@@H](C)[C@H](OC(C)=O)[C@@H]1C [Rifampicin] | 0.23 (active) | 0.118 (active) | 1.01 | 0.0362 (active) | 0.0135 (active) | 0.0147 (active) | 0.523 | 0.254
CC(=O)OCC(=O)[C@@]1(OC(C)=O)[C@@H](C)C[C@H]2[C@@H]3C[C@H](F)C4=CC(=O)C=C[C@]4(C)[C@@]3(F)[C@@H](O)C[C@@]21C [Diflorasone Diacetate] | 1 | 0.977 | 1.01 | 1.01 | 1 | 1.03 | 0.997 | 1
CC[C@@]1(O)C(=O)OCc2c1cc1n(c2=O)Cc2cc3c(CN(C)C)c(O)ccc3nc2-1 [Topotecan] | 1.05 | 1.04 | 1.03 | 1.02 | 1.01 | 1.02 | 1.02 | 0.983
CC(N)CCCC(C)(C)O (configuration not stated) [Heptaminol hydrochloride] | 1 | 0.999 | 0.986 | 0.997 | 1.01 | 1.05 | 1.01 | 0.996
CNC(=C[N+](=O)[O-])NCCSCc1csc(CN(C)C)n1 [Nizatidine] | 0.998 | 0.989 | 0.997 | 1 | 1.03 | 1.04 | 1.02 | 0.989
CC(NCCc1ccc(O)cc1)C(O)c1ccc(O)cc1 (configuration not stated) [Ritodrine hydrochloride] | 1.01 | 1.02 | 0.999 | 1 | 1 | 1.01 | 1 | 0.997
CC(C)NC[C@H](O)COc1ccc(CC(N)=O)cc1 [(S,-) Atenolol] | 0.988 | 0.972 | 0.996 | 1.02 | 0.985 | 0.963 | 0.987 | 0.989
CNCCC=C1c2ccccc2CCc2ccccc21 [Nortriptyline hydrochloride] | 0.998 | 0.991 | 0.937 | 0.992 | 0.99 | 1.01 | 1 | 0.971
Cc1cc(NC(=O)C2=C(O)c3ccccc3S(=O)(=O)N2C)no1 [Isoxicam] | 0.982 | 0.974 | 0.901 | 0.984 | 0.979 | 0.975 | 0.991 | 0.993
CCCCC1C(=O)N(c2ccccc2)N(c2ccc(O)cc2)C1=O (configuration not stated) [Oxyphenbutazone] | 0.996 | 1.04 | 1.03 | 1 | 1.03 | 1.06 | 1.01 | 1.01
CCCCOC(=O)c1ccc(O)cc1 [Butylparaben] | 1.01 | 0.969 | 0.896 | 0.962 | 0.974 | 1 | 0.994 | 0.953
OCCOCCN1CCN(C2=Nc3ccccc3Sc3ccccc32)CC1 [Quetiapine hemifumarate] | 0.999 | 0.978 | 0.991 | 0.981 | 0.946 | 0.91 | 1.01 | 0.977
CC(CN(C)C)CN1c2ccccc2CCc2ccccc21 (configuration not stated) [Trimipramine maleate salt] | 1 | 1.05 | 1.07 | 1.01 | 1.06 | 1.03 | 1.02 | 0.963
CCCCC1(COC(=O)CCC(=O)O)C(=O)N(c2ccccc2)N(c2ccccc2)C1=O [Suxibuzone] | 1 | 1 | 0.993 | 1.01 | 1.02 | 1.03 | 1.01 | 0.985
CCOC(=O)[C@H](CCc1ccccc1)N[C@@H](C)C(=O)N1Cc2ccccc2C[C@H]1C(=O)O [Quinapril hydrochloride] | 0.986 | 0.967 | 0.988 | 1.01 | 0.995 | 0.982 | 0.982 | 0.996
C[C@]12CC[C@@H]3c4ccc(OS(=O)(=O)O)cc4CC[C@H]3[C@@H]1CCC2=O [Estropipate piperazine salt] | 0.985 | 0.974 | 0.991 | 0.965 | 0.987 | 0.983 | 0.997 | 0.996
CCC[C@@H]1C[C@@H](C(=O)N[C@@H]([C@H]2O[C@H](SC)[C@H](O)[C@@H](O)[C@H]2O)[C@@H](C)O)N(C)C1 [Lincomycin hydrochloride] | 0.904 (active) | 0.956 | 0.956 | 0.994 | 0.0196 (active) | 0.0159 (active) | 0.956 | 0.866
O=C(O)CCNC(=O)c1ccc(/N=N/c2ccc(O)c(C(=O)O)c2)cc1 [Balsalazide disodium salt] | 1.03 | 1.03 | 1.05 | 1 | 1.02 | 1.08 | 0.996 | 1.02
